Laboratory results taken from PubChem BioAssay (NCATS).
Records with an inconclusive call do not appear. A number with no mark means an inactive call. Calls of active or inactive are those of the source. Calls follow the shape of the dose curve; as a rule, active = well fitted curve in the direction sought with a large enough effect; inconclusive = small, poorly fitted or top-dose-only effect, or another doubt; inactive = no such curve, though single readings can be large; an effect the other way counts as inactive or inconclusive.

tested on: Zika virus NS2B-NS3 protease (linked construct); assay: 384 well plate NINDS Rhodamine confirmatory qHTS for Zika virus inhibitors (AID 1347164); details: rhodamine-110 peptide substrate fluorescence; series mostly up to 1 mM; activity change, negative = inhibition: at the top concentration;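 also: fluorescence from protease cleavage of Ac-LKRR-rhodamine 110 substrate; nearly all actives have a fitted effect of over 65% in size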; also: potency is read from the fitted curve at half-maximal effect;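 as to activity change, negative = inhibition: top concentration of the series differs between compounds; plate controls were no-inhibitor control for no effect and no-enzyme control for full effect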
Outline: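 Fluorescence at 485/538 nm was measured 25 minutes after adding 10 microM Ac-LKRR-Rd substrate, in the dark at room temperature. The protease (5, 30 or 60 nM final) had been preincubated ~15 minutes with compound; aprotinin as control.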

| SMILES | Potency | activity change, negative = inhibition [%] |
| --- | --- | --- |
| O=C1Cc2cc(CCN3CCN(c4nsc5ccccc45)CC3)c(Cl)cc2N1 | 2820 nM (active) |  |
| Cc1ccc(C(=O)Nc2ccc(S(=O)(=O)O)c3cc(S(=O)(=O)O)cc(S(=O)(=O)O)c23)cc1NC(=O)c1cccc(NC(=O)Nc2cccc(C(=O)Nc3cc(C(=O)Nc4ccc(S(=O)(=O)O)c5cc(S(=O)(=O)O)cc(S(=O)(=O)O)c45)ccc3C)c2)c1 |  | -128 |
| O=C(Nc1ccc([N+](=O)[O-])cc1Cl)c1cc(Cl)ccc1O | 7940 nM (active) |  |

biological target: Lysine-specific demethylase 5B (Homo sapiens) (UniProt Q9UGL1); assay: Optimization screen for KDM5B Histone Demethylases FDH coupled qHTS against the LOPAC library (AID 1347166); details: KDM5B demethylation, FDH-coupled NADH fluorescence (FDH is formaldehyde dehydrogenase); series mostly up to 57.5 µM; activity, negative = inhibition: at the top concentration; also: 0% is about no effect
Sequence (Q9UGL1 whole entry, looked up): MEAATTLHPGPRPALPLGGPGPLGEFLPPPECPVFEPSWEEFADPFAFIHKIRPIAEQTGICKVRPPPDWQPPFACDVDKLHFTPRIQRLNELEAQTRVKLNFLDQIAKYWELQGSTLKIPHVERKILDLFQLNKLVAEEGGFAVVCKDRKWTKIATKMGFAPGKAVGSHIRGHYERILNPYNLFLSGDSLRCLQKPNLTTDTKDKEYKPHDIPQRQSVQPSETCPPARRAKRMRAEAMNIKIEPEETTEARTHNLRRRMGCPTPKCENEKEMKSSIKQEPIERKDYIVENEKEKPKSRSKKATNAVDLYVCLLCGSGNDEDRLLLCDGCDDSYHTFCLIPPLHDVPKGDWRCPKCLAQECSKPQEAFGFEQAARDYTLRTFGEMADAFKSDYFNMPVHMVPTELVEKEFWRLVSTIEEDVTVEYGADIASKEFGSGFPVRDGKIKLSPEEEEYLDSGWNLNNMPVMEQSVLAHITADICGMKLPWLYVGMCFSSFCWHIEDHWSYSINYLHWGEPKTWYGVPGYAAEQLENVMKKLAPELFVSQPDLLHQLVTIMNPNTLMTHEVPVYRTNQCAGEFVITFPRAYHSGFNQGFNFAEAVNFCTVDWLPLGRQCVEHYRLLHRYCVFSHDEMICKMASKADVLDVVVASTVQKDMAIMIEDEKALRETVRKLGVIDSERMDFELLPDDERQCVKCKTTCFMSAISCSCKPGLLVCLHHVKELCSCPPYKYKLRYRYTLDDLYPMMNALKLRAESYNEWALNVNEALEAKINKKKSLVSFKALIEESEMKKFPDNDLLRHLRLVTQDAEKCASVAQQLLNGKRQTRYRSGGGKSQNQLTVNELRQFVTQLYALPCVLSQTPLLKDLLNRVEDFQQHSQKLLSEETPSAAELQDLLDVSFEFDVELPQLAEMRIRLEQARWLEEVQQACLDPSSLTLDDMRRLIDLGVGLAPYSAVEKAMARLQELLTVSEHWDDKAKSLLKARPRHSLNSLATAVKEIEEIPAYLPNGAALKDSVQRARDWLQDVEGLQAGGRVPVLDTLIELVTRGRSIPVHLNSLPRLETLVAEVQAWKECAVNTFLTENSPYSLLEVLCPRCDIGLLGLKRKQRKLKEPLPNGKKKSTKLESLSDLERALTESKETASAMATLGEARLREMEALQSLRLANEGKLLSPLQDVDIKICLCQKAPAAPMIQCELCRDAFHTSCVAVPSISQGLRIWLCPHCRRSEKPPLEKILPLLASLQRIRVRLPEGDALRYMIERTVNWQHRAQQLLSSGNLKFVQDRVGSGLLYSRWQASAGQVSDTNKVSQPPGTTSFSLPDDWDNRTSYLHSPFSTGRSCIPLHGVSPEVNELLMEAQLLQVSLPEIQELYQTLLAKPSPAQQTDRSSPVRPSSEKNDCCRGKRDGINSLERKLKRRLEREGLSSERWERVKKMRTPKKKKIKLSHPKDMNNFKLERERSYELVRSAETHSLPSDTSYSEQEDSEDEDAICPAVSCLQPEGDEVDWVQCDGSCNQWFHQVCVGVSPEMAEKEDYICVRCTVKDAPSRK
Outline: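 KDM5BDeltaAP (200nM final) in 50mM HEPES pH 7.5, 0.01% Tween-20 was preincubated with compound for 10 min at room temperature. A substrate mix of 12.5uM H3K4Me3, 25uM a-ketoglutarate, ascorbate, Fe2+, NAD+ and formaldehyde dehydrogenase was then added. NADH fluorescence (340/450 nm) was read initially and after 30 min.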

| SMILES | activity, negative = inhibition [%] |
| --- | --- |
| NC(=O)OCC(COC(N)=O)c1ccccc1 | -4.71 |
| Cn1c(=O)c2[nH]cnc2n(C)c1=O | -8.38 |
| O=C(C1CCCCC1)N1CC(=O)N2CCc3ccccc3C2C1 (stereo unspecified) | 1.91 |
| CC[N+](CC)(CC)CCOc1cccc(OCC[N+](CC)(CC)CC)c1OCC[N+](CC)(CC)CC | -12.5 |
| CNCCCC12CCC(c3ccccc31)c1ccccc12 | -6.07 |
| CC(C(=O)O)c1cccc(C(=O)c2ccccc2)c1 (stereo unspecified) | -3.67 |
| O=C1N(c2ccccc2)c2ccccc2C1(Cc1ccncc1)Cc1ccncc1 | -6.22 |
| Nc1nc2c(ncn2COC(CO)CO)c(=O)[nH]1 | -0.37 |
| CN(C)CCC=C1c2ccccc2C=Cc2ccccc21 | -4.03 |
| CN1CCN(CCCN2c3ccccc3Sc3ccc(Cl)cc32)CC1 | -16.6 |
| COc1ccc2c(c1)c(CC(=O)O)c(C)n2C(=O)c1ccc(Cl)cc1 | -8.72 |
| CCCNCC(O)COc1ccccc1C(=O)CCc1ccccc1 (stereo unspecified) | -4.3 |
| O=C(CCCN1CCC(O)(c2ccc(Cl)cc2)CC1)c1ccc(F)cc1 | -6.21 |
| COc1ccccc1OCCNCC(O)COc1cccc2[nH]c3ccccc3c12 (stereo unspecified) | -5.87 |
| CC(C)NCC(O)COc1ccc(CCOCC2CC2)cc1 (stereo unspecified) | -2.46 |
| Clc1ccccc1C(c1ccccc1)(c1ccccc1)n1ccnc1 | -5.83 |
| NCCS(=O)(=O)O | -4.21 |
| Cc1cn([C@H]2C[C@H](N=[N+]=[N-])[C@@H](CO)O2)c(=O)[nH]c1=O | -3.43 |
| CC(C)Cc1ccc(C(C)C(=O)O)cc1 (stereo unspecified) | -4.49 |
| CC(COc1ccccc1)N(CCCl)Cc1ccccc1 (stereo unspecified) | -2.55 |
| Nc1nnc(-c2cccc(Cl)c2Cl)c(N)n1 | -9.49 |
| CN(C)CCOC(c1ccccc1)c1ccccc1 | -3.33 |
| O=c1c(-c2ccc(O)cc2)coc2cc(O)cc(O)c12 | -4.6 |
| CCCCc1oc2ccccc2c1C(=O)c1cc(I)c(OCCN(CC)CC)c(I)c1 | -17.2 |
| O=C(Nc1ccc([N+](=O)[O-])cc1Cl)c1cc(Cl)ccc1O | -9.22 |

tested on: not listed separately; assay: Tertiary RLuc qRT-PCR qHTS assay for Zika virus inhibitors (AID 1347169); details: infected Vero cells, reporter luminescence, 48-72 h; series mostly up to 45.9 µM; activity change, negative = inhibition: at the top concentration; also: nearly all actives have a fitted effect of over 55% in size; also: potency is read from the fitted curve at half-maximal effect; as to activity change, negative = inhibition: top concentration of the series differs between compounds; % is scaled to controls: 0 for no effect and ±100 for the full control effect
Outline: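 Orthogonal cell-based readout: luminescence measured 1-1.5 hrs after adding live-cell Renilla substrate to Vero cells that had been infected with ZIKV-RLuc (MOI 1-2) post-compound, incubated 48-72 hrs at 37 degrees C.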

| SMILES | activity change, negative = inhibition [%] | Potency |
| --- | --- | --- |
| O=C1Cc2cc(CCN3CCN(c4nsc5ccccc45)CC3)c(Cl)cc2N1 | -1.84 |  |
| Cc1ccc(C(=O)Nc2ccc(S(=O)(=O)O)c3cc(S(=O)(=O)O)cc(S(=O)(=O)O)c23)cc1NC(=O)c1cccc(NC(=O)Nc2cccc(C(=O)Nc3cc(C(=O)Nc4ccc(S(=O)(=O)O)c5cc(S(=O)(=O)O)cc(S(=O)(=O)O)c45)ccc3C)c2)c1 |  | inactive |
| O=C(Nc1ccc([N+](=O)[O-])cc1Cl)c1cc(Cl)ccc1O |  | 294 nM (active) |
